According to the supplement of paper PMC11219838:
Unmarked numbers belong to inactive results.

Key:
Conditions in all cases: 60 µM; 5 days; temperature: 20 °C
Meloidogyne hapla J2 = experiment: proportion of mobile M. hapla J2 relative to DMSO control (fraction of DMSO control); higher = more viable, less nematicidal, active = 0.7 or less
Procedure, shortened: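 Sealed 96-well plates, each well holding around 25 M. hapla J2 in distilled water with compound pinned to 60 µM final (0.6% v/v DMSO), were shaken at 200 rpm for 5 days at 20 °C. Then 2 µL of 1 M NaOH was added to each well. Microscope-scored mobility was normalised to the mean of DMSO-only wells from the same plate. Eight such wells were on each plate, and the two biological replicates were averaged.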

[1] = tested on: Caenorhabditis elegans dauer (daf-2(e1370)); experiment: proportion of mobile C. elegans dauer larvae relative to DMSO control (fraction of DMSO control); higher = more viable, less nematicidal, active = 0.63 or less; extreme values may be limits of the assay
Procedure, shortened: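 The proportion of mobile worms, relative to DMSO wells, was scored by dissection microscope and averaged over two biological replicates. Worms were C. elegans dauers, about 20 per well in liquid NGM in 96-well plates, generated from synchronized larvae on MYOB plates with E. coli OP50 at 25 °C for 48 h. They were treated with compound pinned to 60 µM final (0.6% v/v DMSO) and kept in sealed plates shaken at 200 rpm for 5 days at 20 °C.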

Ditylenchus dipsaci = experiment: proportion of mobile D. dipsaci (mixed stage) relative to DMSO control (fraction of DMSO control); higher = more viable, less nematicidal, active = 0.86 or less; extreme values may be limits of the assay
Procedure, shortened: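 Mobility, expressed relative to DMSO controls, is the mean of two biological replicates. The test organisms were D. dipsaci grown on pea plants in Gamborg B-5 agar and extracted into water by filter funnel, with about 20 added per well of a 96-well plate in distilled water. Compound was pinned to 60 µM final (0.6% v/v DMSO), plates were sealed and shaken at 200 rpm for 5 days at 20 °C, and mobile worms were scored under a microscope once 2 µL 1 M NaOH had been added.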

Row | SMILES | proportion of mobile M. hapla J2 (Meloidogyne hapla J2) | proportion of mobile C. elegans dauer larvae [1] | proportion of mobile D. dipsaci (Ditylenchus dipsaci)
1 | Cc1ccc(-c2noc(COc3ccc(Cl)cc3C)n2)cc1 | 0.996 | 1 | 1
2 | O=C(CSc1nnc(-c2ccccc2)o1)c1ccc(Br)cc1 | 0.966 | 1 | 1
3 | CC(Sc1nnc(-c2ccccc2)o1)C(=O)Nc1nccs1 (centres undefined) | 1 | 1 | 1
4 | Brc1ccccc1-c1nc(-c2ccncc2)no1 | 0.995 | 0.274 (active) | 1
5 | Cc1ccc(SCc2nc(-c3ccc(C)cc3)no2)cc1 | 0.854 | 1 | 1
6 | Cc1ccc(-c2noc(COc3ccccc3Cl)n2)cc1 | 0.96 | 1 | 1
7 | Cc1ccccc1CSc1nnc(-c2ccco2)n1C | 1.03 | 1 | 0.75 (active)
8 | COc1cccc(-c2nc(-c3ccc(C)cc3)no2)c1 | 0.953 | 0 (active) | 1
9 | Clc1cc(Br)ccc1OCc1nc(-c2cccnc2)no1 | 1.04 | 1 | 1
10 | CCOc1ccccc1-c1nnc(SCC(=O)c2ccccc2)o1 | 1.01 | 1 | 1
11 | Clc1ccc(-c2noc(-c3ccncc3)n2)cc1 | 0.784 | 1 | 1
12 | O=C(CSc1nnc(-c2ccc(Br)cc2)o1)NC1CCCCC1 | 1.04 | 1 | 1
13 | Cc1ccc(OCc2nc(-c3ccncc3)no2)c(Br)c1 | 0.993 | 1 | 1
